Data on 27 compounds can be found in the supplement of paper PMC13380429.

Test [1] has as its system Vero E6 infected with SARS-CoV-2. Briefly: morphology score (similarity to uninfected cells); higher = more like uninfected cells. The conditions noted are these: 24 h.
For test [2] the test system is unchanged. Nature of the test: SARS-CoV-2 infection rate relative to infected DMSO; higher = more infection, active = 60 or less. The conditions noted are these: 24 h.

Where a name gives a salt, the structure may show the parent alone.

In the case of `Cc1c(NC(=O)N2CCOCC2)ccc2c1c1ccccc1n2C(C)C` (10 µM), in test [1], the morphology score stood at 0.121. Further, the SARS-CoV-2 infection rate in test [2] was 106% (inactive).
Regarding `COc1ccccc1NC(=O)OCC1CCN(C(=O)OC(C)(C)C)CC1` (10 µM), the morphology score in test [1] was 0.0728. In addition, in test [2], the SARS-CoV-2 infection rate is 97% (inactive).
Consider `COc1cccc2c1C(=O)c1c(O)c3c(c(O)c1C2=O)C[C@@](O)(C(=O)CO)C[C@@H]3O[C@H]1C[C@H](N)[C@@H](O)[C@H](C)O1` [Epirubicin Hydrochloride] (10 µM), for which the morphology score in test [1] is -0.016. For the same compound, the SARS-CoV-2 infection rate in test [2] was 108% (inactive).
For `Cc1c[nH]c(=O)n(CCCN2CCN(c3ccccc3OCC(F)(F)F)CC2)c1=O` (10 µM) the same measures were 0.0456 and 111% (inactive).
`O=C(O)/C=C/c1ccc(-c2ccc(O)c(C34CC5CC(CC(C5)C3)C4)c2)cc1` [adarotene] (10 µM) gave a morphology score in test [1] of 0.00299. The SARS-CoV-2 infection rate in test [2] is 100% (inactive).
For `CNCC[C@@H](Oc1ccccc1C)c1ccccc1` [atomoxetine] (10 µM) the same measures were 0.0668 and 102% (inactive).
For `Cc1oc(-c2ccccc2)nc1CCC(=O)c1ccc(CC2SC(=O)NC2=O)cc1` (centres undefined) [darglitazone] (10 µM) the same measures were 0.276 and 98.5% (inactive).
For `N[C@@H]1c2cccnc2[C@H](OC(=O)N2CCC(n3c(=O)[nH]c4ncccc43)CC2)CC[C@H]1c1cccc(F)c1F` [rimegepant] (10 µM) the same measures were 0.177 and 96.5% (inactive).
Compound `Cc1cc(-c2nc3cc(F)ccc3s2)ccc1NC(=O)[C@@H](N)CCCCN` [phortress] (10 µM) had a morphology score in test [1] of -0.32. Also, in test [2], the SARS-CoV-2 infection rate was 120% (inactive).
For `N.N.[Cl][Pt][Cl]` [cisplatin] (10 µM) the same measures were 0.0556 and 111% (inactive).
For `COc1cc2ncnc(Sc3nnc(C)s3)c2cc1OC` (10 µM) the same measures were 0.403 and 102% (inactive).
The compound `OCCOc1ccc(/C(=C(/CCCl)c2ccccc2)c2ccccc2)cc1` [ospemifene] (10 µM) registered a morphology score in test [1] of 0.19. Moreover, the SARS-CoV-2 infection rate in test [2] was 97.5% (inactive).
For `O=C(NCc1cccc(O)c1)Nc1nc(-c2ccncc2)cs1` (10 µM), the morphology score in test [1] amounted to 0.392. Also, the SARS-CoV-2 infection rate in test [2] was 97.8% (inactive).
In turn, `C/C(=N\NC(=O)C(NC(=O)c1ccccc1)c1n[nH]c(=O)c2ccccc12)c1cccc(Br)c1` (centres undefined) (10 µM) had a morphology score in test [1] of 0.029. In addition, the SARS-CoV-2 infection rate in test [2] was 98.5% (inactive).
`O=C(O)[C@H](Cc1ccccc1)NCc1ccc(Cl)cc1` (10 µM) showed a morphology score in test [1] of 0.0118. The SARS-CoV-2 infection rate in test [2] is 102% (inactive).
Compound `Nc1n[nH]c2nnc(-c3c(-c4ccccc4)nn4ccccc34)cc12` (10 µM) had a morphology score in test [1] of 0.264. In test [2], the SARS-CoV-2 infection rate is 103% (inactive).
For `c1cc(-c2cnn3cc(-c4ccc(OCCN5CCCCC5)cc4)cnc23)ccn1` [dorsomorphin] (0.833333 µM) the same measures were 0.321 and 96.5% (inactive).
In turn, `CN1C[C@@H]2C[C@H]1CN2c1cc2c(cc1F)c(=O)c(C(=O)O)cn2C1CC1` [danofloxacin] (10 µM) displayed a morphology score in test [1] of 0.319. The SARS-CoV-2 infection rate in test [2] is 100% (inactive).
For `O=C(Nc1cccc2c(=O)cc(-c3nnn[nH]3)oc12)c1ccc(OCCCCc2ccccc2)cc1` [pranlukast] (10 µM), the morphology score in test [1] came out at 0.0454. For the same compound, in test [2], the SARS-CoV-2 infection rate was 111% (inactive).
In turn, `CC(C)(C)c1ccc2cc(C#N)c(C#N)cc2c1` (10 µM) returned a morphology score in test [1] of 0.103. For the same compound, the SARS-CoV-2 infection rate in test [2] is 105% (inactive).
For `COc1ccc(C(=O)N2CCCC2=O)cc1` [aniracetam] (10 µM) the same measures were 0.0647 and 106% (inactive).
For `COc1cc(-c2ccc(=O)[nH]n2)ccc1OC(F)F` [zardaverine] (10 µM) the same measures were 0.289 and 83.5% (inactive).
As for `O=C(Oc1ccc(Br)cc1)N1CCN2CCC1CC2` (10 µM), the morphology score in test [1] was found to be 0.273. For the same compound, the SARS-CoV-2 infection rate in test [2] was 92% (inactive).
On to `C=CC(=O)Nc1cc(Nc2nccc(-c3c[nH]c4ccccc34)n2)c(OC)cc1N(C)CCN(C)C` (0.833333 µM), for which the morphology score in test [1] was -0.245. In test [2], the SARS-CoV-2 infection rate is 112% (inactive).
For `CCC(=O)N[C@@H]1Cc2ccccc2[C@H](c2ccccc2)C1` (10 µM) the same measures were -0.0816 and 110% (inactive).
For `CO[C@H](C(=O)[C@@H](O)[C@@H](C)O)[C@@H]1Cc2cc3cc(O[C@H]4C[C@@H](O[C@H]5C[C@@H](O)[C@H](O)[C@@H](C)O5)[C@@H](O)[C@@H](C)O4)c(C)c(O)c3c(O)c2C(=O)[C@H]1O[C@H]1C[C@@H](O[C@H]2C[C@@H](O[C@H]3C[C@](C)(O)[C@H](O)[C@@H](C)O3)[C@H](O)[C@@H](C)O2)[C@H](O)[C@@H](C)O1` [plicamycin] (10 µM) the same measures were -0.159 and 104% (inactive).
Compound `O=C(NCCN1CCC2(CC1)C(=O)NCN2c1cccc(F)c1)c1ccc2ccccc2c1` (10 µM) displayed a morphology score in test [1] of 0.766. The SARS-CoV-2 infection rate in test [2] is 26% (active).
